TrxR1 substrate: substrates of rat thioredoxin reductase 1 | O89049 | purified TrxR1 substrate turnover, NADPH consumption readout | Potency, µM (doses to about 114 µM), for the others: at the top dose activity change, negative = substrate turnover | 0.01% of 390,000 active | AID 588456; note: potency is the fitted concentration of half-maximal effect; % is set by controls: 0 for no effect and ±100 for the full control effect; nearly all actives have a fitted effect of over 50% in size
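Rat TrxR1, dispensed at 90 nM, was prereduced with 400 uM NADPH (final) for 5 min at ~22 deg C, then incubated with compound 15 min before 400 uM selenite. A first-read NADPH fluorescence drop versus no-compound background flagged substrates.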
Anesthetic bind: candidate novel general anesthetic via apoferritin binding; Potency, µM (series often up to 77.5 µM), without a hit: at the highest dose activity change, negative = displacement, usual class: inhibitors; P02791; 0.074% of 350,000 active; apoferritin/1-aminoanthracene competitive binding, fluorescence; note: potency is the fitted concentration of half-maximal effect; % is set by controls: 0 for no effect and ±100 for the full control effect; nearly all actives have a fitted effect of over 20% in size
Target sequence (P02791 2-175 limits assumed): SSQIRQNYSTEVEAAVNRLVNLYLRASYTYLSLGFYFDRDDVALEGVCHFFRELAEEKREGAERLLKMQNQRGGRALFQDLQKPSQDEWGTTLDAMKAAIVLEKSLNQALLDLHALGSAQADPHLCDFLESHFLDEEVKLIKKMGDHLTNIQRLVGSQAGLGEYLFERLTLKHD
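Horse-spleen apoferritin (10 uM) in 50% saturated 1-aminoanthracene in PBS was incubated 10 min at room temperature with compound. Fluorescence (ex 380, em 535 nm) was normalized to free and bound 1-AMA, with concentration-response fitted by a four-parameter Hill equation.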
IDH1 R132H inh: human IDH1 R132H inhibition; IDH1-R132H enzyme, NADPH consumption, diaphorase/resazurin fluorescence; 0.093% of 390,000 active; O75874; Potency, µM (series often up to 76.6 µM), for inactives: at the highest dose activity change, negative = inhibition, most hits filed as inhibitors; note: potency is the fitted concentration of half-maximal effect; % is set by controls: 0 for no effect and ±100 for the full control effect; nearly all actives have a fitted effect of over 65% in size
Target sequence (O75874 whole entry R132H, stated change not applied): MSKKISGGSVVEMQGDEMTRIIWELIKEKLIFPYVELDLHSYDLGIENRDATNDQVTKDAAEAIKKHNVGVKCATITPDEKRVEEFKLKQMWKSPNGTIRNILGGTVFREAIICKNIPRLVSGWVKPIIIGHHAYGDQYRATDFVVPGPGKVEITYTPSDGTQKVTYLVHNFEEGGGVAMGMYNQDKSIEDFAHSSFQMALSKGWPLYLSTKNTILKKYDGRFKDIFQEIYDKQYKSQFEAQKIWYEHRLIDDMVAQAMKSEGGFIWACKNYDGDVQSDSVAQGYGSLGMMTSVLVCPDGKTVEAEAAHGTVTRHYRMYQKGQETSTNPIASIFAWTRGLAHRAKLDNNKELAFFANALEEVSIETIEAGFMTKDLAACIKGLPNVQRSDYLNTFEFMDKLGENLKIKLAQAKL
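IDH1-R132H (0.5 ug/mL) preincubated 30 min with compound, then NADPH (0.016 mM) and alpha-KG (2 mM) added; 80 min at RT, pH 7.5. Remaining NADPH coupled via diaphorase/resazurin to fluorescence (540/590 nm); concentration-response curves normalized to no-enzyme control.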
TrxR1 inh: inhibitors of rat thioredoxin reductase 1 | Potency, µM (titrated, usually from 114 µM), for the others: top-dose activity change, negative = inhibition, most hits filed as inhibitors | recombinant rTrxR1, NADPH fluorescence consumption, selenite substrate | O89049 | 1% of 390,000 active; note: potency is the fitted concentration of half-maximal effect; % is set by controls: 0 for no effect and ±100 for the full control effect; nearly all actives have a fitted effect of over 65% in size
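Rat TrxR1 (90 nM in the dispensed reagent) was pre-reduced with 400 uM NADPH for 5 min at room temperature, then incubated with compound for 15 min. After 400 uM selenite was added, NADPH fluorescence (Ex 340/Em 450 nm) was followed for 8 min.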
12-LOX inh: blocks human arachidonate 12S-lipoxygenase. P18054. purified 12hLO, xylenol orange hydroperoxide absorbance. Potency, µM (series often up to 108 µM), without a hit: at the highest dose activity change, negative = inhibition, usual class: inhibitors. 1.1% of 580,000 active. AID 1671190; note: potency is the fitted concentration of half-maximal effect; % is set by controls: 0 for no effect and ±100 for the full control effect
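Hydroperoxide product was detected by ferrous iron/xylenol orange as the 573 to 405 nm absorbance ratio. Arachidonic acid at 40 uM (final) was turned over for 30 min at room temperature by 150 nM human 12hLO, pH 7.0 Hepes buffer, after 15 min compound preincubation.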
GRP78 ERSR act: induces the endoplasmic reticulum stress response in human glioma cells; Potency, µM, for inactives: at the highest dose activation, usual class: activators; U87-MG GRP78 promoter luciferase reporter, 16 h; 0.02% of 420,000 active; AID 602332; note: potency is the fitted concentration of half-maximal effect; series mostly up to about 76 µM; % of control where 0% means no effect; nearly all actives have a fitted effect of over 35% in size
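Stably transfected U87-MG human glioma cells carrying a GRP78-based luminescent sensor were seeded at 1000 cells/well, pin-dosed with compounds and incubated 16 h. Luciferase reagent was then added, and end-point luminescence was read after 10 min at room temperature.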
IDH1 autofl: autofluorescence interference, mutant IDH1 hit counter-screen; 750 tested, under 10 active; Resorufin detection reagent fluorescence interference, cell-free; AID 623980; shares compounds with IDH1 R132H inh; inhibition of signal, % at 51.2 µM;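 note: 0% = wells with normal resorufin and full inhibition = wells lacking resorufin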
IDH1 WT: selectivity of mutant IDH1 inhibitors: human wild-type IDH1 | shares compounds with IDH1 R132H inh | WT IDH1 enzyme, NADPH diaphorase/resazurin fluorescence | Potency, µM (titrated, usually from 115 µM), for inactives: at the top dose activity change, negative = inhibition, usual class: inhibitors | 9% of 750 active | AID 623995;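 note: potency is the fitted concentration of half-maximal effect; 0% = full WT IDH1 enzyme control and full inhibition = no enzyme wells; nearly all actives have a fitted effect of over 55% in size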
Target sequence (O75874 whole entry, looked up): as the sequence (O75874 whole entry R132H, stated change not applied) above, with H132R counted along it
IDH1 R132H conf: mutant IDH1 (human) inhibition, confirmed; shares compounds with IDH1 R132H inh; IDH1 R132H enzyme, NADPH diaphorase/resazurin fluorescence; Potency, µM (highest dose often 76.6 µM), for the others: at the highest dose activity change, negative = inhibition, most hits filed as inhibitors; 83% of 750 active; note: potency is the fitted concentration of half-maximal effect; nearly all actives have a fitted effect of over 50% in size
* = called active by the depositor; u = inconclusive; x = no result given; [ ] = remark or other dose. Rows were chosen to be rich in hits. Some 1.7% of all compounds tested hit in one or more screens of this group. Calls come from the whole dose curve; as a rule, active = well fitted curve in the direction sought with a large enough effect; inconclusive = small, poorly fitted or top-dose-only effect, or another doubt; inactive = no such curve, though single readings can be large; an effect the other way counts as inactive or inconclusive.

SMILES	TrxR1 substrate	Anesthetic bind	IDH1 R132H inh	TrxR1 inh	12-LOX inh	GRP78 ERSR act	IDH1 autofl	IDH1 WT	IDH1 R132H conf
CCOC(=O)c1c(NC(=O)COC(=O)c2ccccc2NC)sc(C(=O)N(C)C)c1C	136.1%	0.7%	11.7µM*	37.0%	2.9%	1.3%	-4.2	9.7%	4.47µM*
CNC(=O)N1CCC(C2CCN(C(=O)C3CCCCCC3)C2)CC1 (centres undefined)	x	x	x	x	39.8%	x	x	x	x
O=C1c2[nH]nc(-c3ccc(Br)cc3)c2C(c2cccc(O)c2)N1c1ccc(Cl)cc1 (centres undefined)	5.6%	-3.9%	39.8µM*	1.6%	-36.5%	-10.5%	-5.7	1.1%	20µM*
CCOC(=O)c1[nH]c(=S)n(Cc2ccccc2)c1C(=O)OCC	-7.7%[57.1 µM]	x	-10.2%	-30.1%	u	-2.4%	x	x	x
COc1ccc(NC(=O)c2c[nH]n3c(=O)cc(C4CCN(C(=O)OC(C)(C)C)CC4)nc23)cc1Cl	1.7%	1.0%	41.4µM*	13.1%	39.8µM*	-4.3%	-4.9	31.6µM*	20µM*
COc1cccc(N(C(=O)c2csnn2)C(C(=O)NC2CCCC2)c2ccccc2)c1 (centres undefined)	4.7%[57.1 µM]	-1.4%	u	12.8%[57.1 µM]	-0.7%	1.3%	3.7	-4.1%	39.8µM*
CN1CC(c2ccccn2)C2(SC(=S)N(Cc3ccccc3)C2=O)C12C(=O)Nc1ccccc12 (centres undefined)	5.2%	-16.6%	u	-8.3%	0.0%	-1.3%	-2.1	-2.4%	20µM*
c1ccc(CNC2CCCc3c2cnn3Cc2ccccc2)cc1 (centres undefined)	x	x	x	x	4.7%	x	x	x	x
CCc1cc(C(=O)c2ccc(OC)cc2)c(NC(=O)CN2CCCC2)s1	1.8%	-12.6%	46.5µM*	-21.6%	143.3%	2.5%	-1.0	0.5%	15.8µM*
COc1ccc(-c2oc(NC(=O)CCl)c(C#N)c2-c2ccc(OC)cc2)cc1	-20.1%[11.4 µM]	u	29.3µM*	-64.5%[57.1 µM]	u	-18.5%	9.6	79.4µM*	8.91µM*
CNC(=O)C1=NO[C@@H]2CN(CCc3ccccc3)C[C@H]12	x	x	x	x	10.1%[176 µM]	x	x	x	x
CC(C)(C)OC(=O)N1CCC(c2cc(=O)n3[nH]cc(C(=O)Nc4ccc(F)c(Cl)c4)c3n2)CC1	3.1%	-6.0%	u	0.1%	-19.2%	-0.8%	-7.7	u	10µM*
O=C(c1ccc(F)c(C(F)(F)F)c1)N1CC2CCC1C2 (centres undefined)	x	x	x	x	30.4%	x	x	x	x
Cc1c(C(=O)NCc2ccc(Cl)cc2)sc2nc3n(c(=O)c12)CCC3	-2.2%	u	11.6%	2.8%	-13.8%	-1.8%	x	x	x
CCOc1ccc(NC(=S)Nc2ccc(OC)cc2)cc1	-2.7%[57.1 µM]	-12.5%	6.8%	12.4%[57.1 µM]	u	2.4%	x	x	x
Cc1ccc(C(=O)NNC(=S)NC(=O)c2ccc(Cl)cc2)cc1	-10.1%	-4.8%	-7.3%	-14.3%	u	u	x	x	x
CCN(CC)S(=O)(=O)c1ccc(-c2csc(-c3ccccc3OC)n2)cc1	x	x	x	x	9.5%	x	x	x	x
Cc1ccc(C(C(=O)NC2CCCC2)N(Cc2ccc(F)cc2)C(=O)c2snc(C(N)=O)c2N)o1 (centres undefined)	12.8%	-23.5%	u	13.9%	-13.1%	-6.5%	-11.6	10.9%	u
O=C(NC1CCCCC1)C(c1ccco1)N(C(=O)c1csnn1)c1cccc(Cl)c1 (centres undefined)	6.8%[57.1 µM]	u	u	15.4%[0.0914 µM]	-9.4%	-3.7%	0.3	-1.5%	28.2µM*
Cc1cccc(N(C(=O)c2ccco2)C(C(=O)NC2CCCC2)c2ccco2)c1C (centres undefined)	-1.4%[57.1 µM]	-22.0%	u	1.4%[57.1 µM]	10.6%	-5.5%	-4.8	7.8%	20µM*
COC(=O)c1c(NC(C)=O)c2cc(NC(C)CC(C)(C)O)cnc2n1CCc1ccc(OC)cc1 (centres undefined)	x	x	x	x	0.3%	x	x	x	x
COC(=O)c1c(NC(=O)COC(=O)c2ccc(O)cc2)sc2c1CCCCC2	-5.7%	-4.2%	u	-14.4%	-27.2%	-0.1%	6.5	5.4%	-27.4%
CCc1cc(C(=O)c2ccc(OC)cc2)c(NC(=O)CN2CCCCC2)s1	-6.0%	-8.2%	-6.5%	9.8%	31.1%	-3.5%	x	x	x
Cc1nn(CCc2nn[nH]n2)c2nc(-c3ccc(C4CCCCC4)cc3)cc(C(F)(F)F)c12	88.7%	-16.6%	52.1µM*	22.3%[57.1 µM]	u	5.2%	-14.0	50.1µM*	39.8µM*
Cc1ccc(S(=O)(=O)N(Cc2cc3cccc(C)c3[nH]c2=O)CC2CCCO2)cc1 (centres undefined)	x	x	x	x	6.4%	x	x	x	x
SMILES	TrxR1 substrate	Anesthetic bind	IDH1 R132H inh	TrxR1 inh	12-LOX inh	GRP78 ERSR act	IDH1 autofl	IDH1 WT	IDH1 R132H conf
CN(C)C(CNC(=S)NC1CC2CCC1C2)c1cccs1 (centres undefined)	x	x	x	x	24.5%	x	x	x	x
COc1ccc2c(c1)c1ccc3c(c1n2C)C(=O)C=CC3=O	17.1%[57.1 µM]	-10.7%	35.5µM*	u	0.708µM*	-2.7%	-0.2	138.0%	22.4µM*
CCOc1ccc(OCC)c(NC(=O)CN2CCN(c3ccc(C)cc3C)CC2)c1	-1.5%	-10.0%	3.9%	7.4%	u	-2.7%	x	x	x
COC1=CC(=O)CC(C)C12Oc1cc(OC)cc(OC)c1C2=O (centres undefined)	9.1%	1.8%	9.6%	6.4%[57.1 µM]	12.9%	-4.9%	x	x	x
Cc1ccc(C)c(OCc2cc(C(=O)N3CCN(C(=O)c4ccco4)CC3)no2)c1	-2.3%	-21.2%	-1.3%	u	-6.9%	7.1%	x	x	x
NC1=NC(=O)/C(=C\c2ccc(-c3ccccc3[N+](=O)[O-])o2)S1	-7.4%	x	x	u	x	x	x	x	x

Assay outcomes as filed in PubChem.
